Laboratory results published in the supplement of paper PMC9262897, “Low-cost anti-mycobacterial drug discovery using engineered E. coli” (Nature Communications, 2022).
Structures can show the parent of a compound that is named as a salt. ± gives the standard deviation of the averaged measurements.

Columns and labels:
Assay in all cases: growth (OD600 after 10 h); higher = more growth (less inhibition)
[1] = tested on: E. coli TESEC Alr+ wild-type control; conditions: compound 0.1 mM; raw OD600 reference: median of DMSO wells 0.241, cell-free background 0.041
Procedure: (§1)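 TESEC Mtb Alr E. coli, or the Alr+ wild-type control, in 384-well plates with Prestwick library compounds at 0.1 mM and 1% DMSO, across arabinose induction levels of 1E3 to 1E7 nM. Growth is read as OD600 after 10 h at 37 °C in triplicate biological replicates.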

E. coli TESEC Mtb Alr [2] = conditions: compound 0.1 mM
Procedure: as §1

E. coli TESEC Mtb Asd = conditions: compound 0.1 mM
Procedure: (§2)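 TESEC E. coli strains in which the native enzyme is deleted and replaced by arabinose-inducible Mtb Asd, DapB, CysH or TrpD, each grown in its selective medium. Strains were screened against the Prestwick library at 0.1 mM and 1% DMSO in 384-well format at low and high arabinose induction. Growth is read as OD600 after 10 h in triplicate.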

E. coli TESEC Mtb DapB = conditions: compound 0.1 mM
Procedure: as §2

[3] = tested on: E. coli TESEC Alr+ wild-type control; conditions: compound 0.1 mM; raw OD600 reference: median of DMSO wells 0.49, cell-free background 0.052
Procedure: (§3)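 TESEC Mtb Alr E. coli (ΔaraC ΔtolC ΔentC Δalr ΔdadX, arabinose-inducible Mtb Alr) or the Alr+ wild-type control strain, grown in defined M9-fructose medium without D-alanine in 96-well plates with Prestwick library compounds at 0.1 mM and 1% DMSO. Low Alr induction is 0.1 µM arabinose and high induction is 10 mM arabinose.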

E. coli TESEC Mtb Alr [4] = conditions: compound 0.1 mM; remark: listed apart in the source
Procedure: as §3

[5] = arabinose 1000 nM, raw OD600 reference: median of DMSO wells 0.294, cell-free background 0.041
[6] = arabinose 10000 nM, raw OD600 reference: median of DMSO wells 0.264, cell-free background 0.041
[7] = arabinose 100000 nM, raw OD600 reference: median of DMSO wells 0.201, cell-free background 0.041
[8] = arabinose 1000000 nM, raw OD600 reference: median of DMSO wells 0.193, cell-free background 0.041
[9] = arabinose 10000000 nM, raw OD600 reference: median of DMSO wells 0.146, cell-free background 0.041
[10] = arabinose induction (level): High, raw OD600 reference: median of DMSO wells 0.331, cell-free background 0.041
[11] = arabinose induction (level): Low, raw OD600 reference: median of DMSO wells 0.417, cell-free background 0.041
[12] = arabinose induction (level): High, raw OD600 reference: median of DMSO wells […], cell-free background 0.041
[13] = arabinose induction (level): Low, raw OD600 reference: median of DMSO wells 0.227, cell-free background 0.041
[14] = arabinose 100 nM, raw OD600 reference: median of DMSO wells 0.413, cell-free background 0.052
[15] = arabinose 10000000 nM, raw OD600 reference: median of DMSO wells […], cell-free background 0.052

| SMILES | growth [1] | growth (E. coli TESEC Mtb Alr [2]; [5]) | growth (E. coli TESEC Mtb Alr [2]; [6]) | growth (E. coli TESEC Mtb Alr [2]; [7]) | growth (E. coli TESEC Mtb Alr [2]; [8]) | growth (E. coli TESEC Mtb Alr [2]; [9]) | growth (E. coli TESEC Mtb Asd; [10]) | growth (E. coli TESEC Mtb Asd; [11]) | growth (E. coli TESEC Mtb DapB; [12]) | growth (E. coli TESEC Mtb DapB; [13]) | growth [3] | growth (E. coli TESEC Mtb Alr [4]; [14]) | growth (E. coli TESEC Mtb Alr [4]; [15]) |
| --- | --- | --- | --- | --- | --- | --- | --- | --- | --- | --- | --- | --- | --- |
| CCN1CCN(C(=O)N[C@@H](C(=O)N[C@@H]2C(=O)N3[C@@H]2SC(C)(C)[C@@H]3C(=O)O)c2ccccc2)C(=O)C1=O [Piperacillin sodium salt] | 0.237 ± 0.0061 | 0.295 ± 0.014 | 0.268 ± 0.0055 | 0.204 ± 0.0097 | 0.201 ± 0.0086 | 0.133 ± 0.0047 | 0.328 ± 0.021 | 0.4754 ± 0.0046 | 0.204 ± 0.01 | 0.207 ± 0.025 | 0.508 ± 0.061 | 0.405 ± 0.013 | 0.354 ± 0.011 |
| CNCCC(Oc1ccc(C(F)(F)F)cc1)c1ccccc1 (stereo not drawn) [Fluoxetine hydrochloride] | 0.129 ± 0.0027 | 0.0669 ± 0.0012 | 0.133 ± 0.0068 | 0.0693 ± 0.0015 | 0.0486 ± 0.00026 | 0.05543 ± 0.00047 | 0.0984 ± 0.0045 | 0.086 ± 0.016 | 0.142 ± 0.036 | 0.132 ± 0.0058 | 0.118 ± 0.11 | 0.411 ± 0.011 | 0.0614 ± 0.0047 |
| CC(C)NCC(O)c1ccc(O)c(O)c1 (single isomer, unassigned; (-)) [(-)-Isoproterenol hydrochloride] | 0.236 ± 0.0036 | 0.289 ± 0.0076 | 0.278 ± 0.015 | 0.184 ± 0.02 | 0.199 ± 0.004 | 0.143 ± 0.0042 | 0.281 ± 0.052 | 0.392 ± 0.03 | 0.191 ± 0.014 | 0.23 ± 0.035 | 0.539 ± 0.066 | 0.4345 ± 0.003 | 0.32 ± 0.02 |
| CCC[C@@H]1C[C@@H](C(=O)N[C@@H]([C@H]2O[C@H](SC)[C@H](O)[C@@H](O)[C@H]2O)[C@H](C)Cl)N(C)C1 [Clindamycin hydrochloride] | 0.0527 ± 0.0012 | 0.048 ± 0.0007 | 0.04127 ± 0.0004 | 0.0497 ± 0.00055 | 0.04133 ± 0.00032 | 0.0496 ± 0.00085 | 0.0699 ± 0.0019 | 0.0715 ± 0.0033 | 0.0755 ± 0.0023 | 0.0766 ± 0.0063 | 0.0771 ± 0.0023 | 0.15 ± 0.014 | 0.0594 ± 0.0027 |
| NCc1ccccc1CC(=O)N[C@@H]1C(=O)N2C(C(=O)O)=C(CSc3nnnn3CC(=O)O)CS[C@H]12 [Ceforanide] | 0.3 ± 0.0032 | 0.324 ± 0.0083 | 0.167 ± 0.0036 | 0.238 ± 0.016 | 0.161 ± 0.0024 | 0.206 ± 0.0071 | 0.244 ± 0.01 | 0.315 ± 0.033 | 0.182 ± 0.012 | 0.242 ± 0.012 | 0.501 ± 0.055 | 0.108 ± 0.033 | 0.303 ± 0.024 |
| O=C1NCCN1c1ncc([N+](=O)[O-])s1 [Niridazole] | 0.0479 ± 0.0055 | 0.0513 ± 0.005 | 0.0413 ± 0.0019 | 0.0452 ± 0.0004 | 0.0407 ± 0.00045 | 0.0598 ± 0.023 | 0.0946 ± 0.0021 | 0.203 ± 0.07 | 0.161 ± 0.015 | 0.177 ± 0.022 | 0.0563 ± 0.002 | 0.119 ± 0.025 | 0.0512 ± 0.00072 |
| CN(C)CCC=C1c2ccccc2COc2ccccc21 [Doxepin hydrochloride] | 0.199 ± 0.018 | 0.245 ± 0.0099 | 0.262 ± 0.011 | 0.178 ± 0.0063 | 0.134 ± 0.0022 | 0.144 ± 0.0036 | 0.186 ± 0.034 | 0.326 ± 0.032 | 0.169 ± 0.013 | 0.182 ± 0.013 | 0.472 ± 0.033 | 0.41 ± 0.0055 | 0.342 ± 0.046 |
| COc1ccc(Cl)cc1C(=O)NCCc1ccc(S(=O)(=O)NC(=O)NC2CCCCC2)cc1 [Glibenclamide] | 0.122 ± 0.0053 | 0.166 ± 0.035 | 0.146 ± 0.004 | 0.144 ± 0.0077 | 0.0688 ± 0.0014 | 0.125 ± 0.0025 | 0.154 ± 0.02 | 0.218 ± 0.015 | 0.158 ± 0.013 | 0.173 ± 0.014 | 0.355 ± 0.032 | 0.349 ± 0.12 | 0.0906 ± 0.0069 |
| Cc1c(Cl)cccc1Nc1ccccc1C(=O)O [Tolfenamic acid] | 0.0444 ± 0.0007 | 0.0448 ± 0.0007 | 0.0413 ± 0.0001 | 0.0477 ± 0.0013 | 0.0424 ± 0.00053 | 0.0598 ± 0.0014 | 0.0513 ± 0.0022 | 0.052 ± 0.004 | 0.0686 ± 0.0054 | 0.0876 ± 0.044 | 0.0743 ± 0.0023 | 0.0964 ± 0.065 | 0.0536 ± 0.0002 |
| CC/C(=C(/CC)c1ccc(O)cc1)c1ccc(O)cc1 [Diethylstilbestrol] | 0.0422 ± 0.0023 | 0.04 ± 0.0015 | 0.0413 ± 0.0044 | 0.0436 ± 0.0041 | 0.0394 ± 0.00096 | 0.0457 ± 0.0042 | 0.169 ± 0.011 | 0.0743 ± 0.016 | 0.171 ± 0.013 | 0.198 ± 0.012 | 0.0495 ± 0.0011 | 0.0551 ± 0.0059 | 0.0557 ± 0.0043 |
| COc1ccc(C(=O)c2ccccc2O)c(O)c1 [Dioxybenzone] | 0.125 ± 0.0069 | 0.116 ± 0.0049 | 0.124 ± 0.0053 | 0.107 ± 0.005 | 0.085 ± 0.0034 | 0.107 ± 0.0014 | 0.261 ± 0.022 | 0.197 ± 0.0098 | 0.183 ± 0.014 | 0.23 ± 0.016 | 0.355 ± 0.014 | 0.352 ± 0.05 | 0.152 ± 0.014 |
| COC(=O)Nc1nc2cc([S+]([O-])c3ccccc3)ccc2[nH]1 (stereo not drawn) [Oxfendazol] | 0.251 ± 0.016 | 0.304 ± 0.014 | 0.2674 ± 0.00072 | 0.195 ± 0.024 | 0.165 ± 0.0037 | 0.1348 ± 0.00046 | 0.276 ± 0.08 | 0.382 ± 0.044 | 0.173 ± 0.0069 | 0.174 ± 0.042 | 0.634 ± 0.024 | 0.407 ± 0.011 | 0.312 ± 0.022 |
| O=C(COc1ccc(Cl)cc1)N1CCN(Cc2ccc3c(c2)OCO3)CC1 [Fipexide hydrochloride] | 0.13 ± 0.0038 | 0.146 ± 0.0033 | 0.138 ± 0.0033 | 0.154 ± 0.0017 | 0.0771 ± 0.0022 | 0.144 ± 0.0034 | 0.207 ± 0.039 | 0.214 ± 0.025 | 0.167 ± 0.0018 | 0.234 ± 0.024 | 0.303 ± 0.022 | 0.38 ± 0.029 | 0.168 ± 0.033 |
| CC(C)(C)NCC(O)COc1cccc2c1CCC(=O)N2 (stereo not drawn) [Carteolol hydrochloride] | 0.236 ± 0.0081 | 0.285 ± 0.02 | 0.2521 ± 0.002 | 0.197 ± 0.043 | 0.181 ± 0.0071 | 0.143 ± 0.0038 | 0.222 ± 0.024 | 0.349 ± 0.1 | 0.187 ± 0.0085 | 0.217 ± 0.022 | 0.649 ± 0.043 | 0.405 ± 0.009 | 0.334 ± 0.0046 |
| COc1cc(-c2ccc(=O)[nH]n2)ccc1OC(F)F [Zardaverine] | 0.14 ± 0.0036 | 0.173 ± 0.0042 | 0.188 ± 0.013 | 0.17 ± 0.021 | 0.171 ± 0.0067 | 0.147 ± 0.0091 | 0.211 ± 0.014 | 0.162 ± 0.014 | 0.16 ± 0.012 | 0.176 ± 0.018 | 0.442 ± 0.044 | 0.401 ± 0.0082 | 0.35 ± 0.011 |
| O=c1[nH]c(=O)n(C2CCCO2)cc1F (stereo not drawn) [Tegafur] | 0.2441 ± 0.0016 | 0.284 ± 0.0093 | 0.2613 ± 0.001 | 0.208 ± 0.0031 | 0.224 ± 0.013 | 0.135 ± 0.0053 | 0.366 ± 0.03 | 0.359 ± 0.091 | 0.2018 ± 0.0016 | 0.23 ± 0.032 | 0.586 ± 0.12 | 0.407 ± 0.011 | 0.346 ± 0.011 |
